hcDAF12 agonist – activates DAF-12 receptor from parasite H. contortus; HEK293 hcDAF-12 lit1-tk-luc reporter, luminescence; 0% DMSO, 100% Δ7-dafachronic acid; activation, % at 6.8 µM; 370,000 compounds, 1.4% hits;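 active = activation above the mean of all tested compounds plus 3 SD, cut at about 5.5% in these data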;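 also: 100% = response to 3 µM Δ7-dafachronic acid high control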
hgDAF12 agonist – hgDAF-12 agonism, primary luciferase screen; activation, % at 6.8 µM; 370,000 compounds, 1.8% hits; HEK293 GAL4-hgDAF12 UAS-luciferase reporter, agonist luminescence; normalized to butyrate control;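 active = activation above a cutoff set at the mean of all screened compounds plus 3 SD, cut at about 10% in these data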;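 also: 0% = DMSO wells and 100% = sodium butyrate wells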
ssDAF12 agonist – S. stercoralis DAF-12 activation, primary screen; activation, % at 6.8 µM; HEK293 ssDAF-12/GRIP1 lit1-tk-luc reporter, luminescence; % of 3 µM dafachronic acid response; 370,000 compounds, 1% hits; AID 652126;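 active = activation above the mean over all tested compounds plus 3 SD, cut at about 0.9% in these data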;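 also: 0% = DMSO-only wells and 100% = 3 µM delta7-dafachronic acid wells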
SMARCA2 activ – SMARCA2 function activation, primary screen | MG213 cells, MMTV-luciferase reporter, dexamethasone, overnight | activation, % at 9.1 µM | 370,000 compounds, 1% hits; in the data active = activation above about 7.8%;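 also: 0% = vehicle wells and 100% = reference activator wells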
DAX1 inh-1 – blocks DAX1 repression of SF-1 activated StAR promoter | HEK293T StAR-luciferase reporter, SF-1/DAX-1 repression relief | inhibition, % at 6.8 µM | 370,000 compounds, 1.1% hits | AID 652010;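 active = inhibition above the mean over all tested compounds plus 3 SD, cut at about 3.6% in these data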;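 also: 0% = DAX-1 cells with DMSO and 100% = cells lacking DAX-1 with DMSO; higher inhibition means more luminescence from relief of DAX-1 repression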
DAX1 inh-2 – inhibits human nuclear receptor DAX1 | AID 504766 | inhibition, % at 6.75 µM | HEK293 Gal4-DAX1 luciferase reporter, luminescence | 340,000 compounds, 0.99% hits | P51843;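 active = inhibition above the mean over all tested compounds plus 3 SD, cut at about 4.2% in these data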;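 also: 0% = DAX1-transfected cells with DMSO and 100% = empty-vector control cells with DMSO; inhibition shows as a rise in luminescence from relieved DAX1 repression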
Target sequence (P51843 207-470 limits assumed): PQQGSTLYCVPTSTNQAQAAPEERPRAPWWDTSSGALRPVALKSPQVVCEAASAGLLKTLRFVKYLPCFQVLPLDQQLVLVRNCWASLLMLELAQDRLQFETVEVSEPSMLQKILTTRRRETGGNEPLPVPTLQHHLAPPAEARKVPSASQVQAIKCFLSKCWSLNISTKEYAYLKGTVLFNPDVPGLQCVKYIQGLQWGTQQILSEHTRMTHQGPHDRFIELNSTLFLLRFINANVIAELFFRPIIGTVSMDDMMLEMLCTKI
Active calls of the source: *; . = no result given. The list is not random: actives were taken first. Their share in the collection is about 4.8%.

SMILES	hcDAF12 agonist	hgDAF12 agonist	ssDAF12 agonist	SMARCA2 activ	DAX1 inh-1	DAX1 inh-2
COC(=O)[C@@]1(Sc2ccc(OC)cc2)CC(=O)N[C@@H]1c1ccccc1	-0.9	-2.7	-1.7	-1.7	0.2	.
CC(C)Cn1c2c(c(=O)[nH]c1=O)C(NS(=O)(=O)c1ccc(Cl)cc1)(C(F)(F)F)C(=O)N2 (stereo not drawn)	1.8	-2.0	-0.9	-3.2	-0.2	4.3*
O=C(COc1ccc2c(c1)OCO2)Nc1ccc(Cl)cn1	1.6	8.7	-0.6	6.3	1.4	1.2
CCCCN1CC(N2CCN(CCO)CC2)CS1(=O)=O (stereo not drawn)	-0.6	1.1	-0.2	-1.6	-0.9	.
Cc1cc(NC(=O)Nc2ccc(Cl)cc2)no1	2.0	2.5	-1.1	-0.3	0.6	4.8*
CCCc1cc2c(=O)c(-c3ccccn3)c(C)oc2cc1O	0.5	1.0	-0.9	-4.6	0.6	0.5
ClCCn1cnc2c(SCc3ccccc3Cl)ncnc21	-1.3	-1.9	-0.8	5.6	-3.2	-3.6
O=C(CSc1ccccc1)NCCc1ccccc1	0.5	6.5	-1.5	0.8	0.5	5.6*
Cc1c(C(=O)Nc2nccs2)sc2nc(-c3cccs3)cc(C(F)(F)F)c12	3.3	1.1	1.2*	2.0	0.7	0.0
O=S(=O)(O)c1cc2oc(-c3ccccc3)nc2c2ccccc12	5.8*	2.2	-0.3	2.5	0.0	-0.3
COc1ccc(Nc2ccc([N+](=O)[O-])cc2[N+](=O)[O-])cc1	-1.4	-1.2	-1.9	0.8	0.0	6.3*
Cc1ccc(Cl)cc1N1CCN(C(=O)C2CCC(=O)N2C(C)C)CC1 (stereo not drawn)	0.1	2.0	1.7*	-1.0	0.7	0.3
O=C1C2CCCN2C(c2ccccc2)N1c1cccc(Cl)c1 (stereo not drawn)	0.4	0.9	-1.1	-3.3	-0.2	1.1
Cc1ccc2c(CC(=O)NNC(=O)c3ccncc3)coc2c1	-1.2	0.9	-1.1	5.1	0.8	1.2
CC1CCN(c2ccc(NC(=O)c3cccnc3Cl)cc2)CC1	0.3	11.5*	-1.1	1.0	0.9	1.9
C/C(=N/NC(=O)c1cccs1)c1ccc(NC(=O)COc2ccc(Cl)cc2)cc1	4.0	11.9*	0.1	6.7	2.0	4.7*
COc1ccc(Cn2c(SCc3ccc(C)cc3)nc3cc(OC)c(OC)cc3c2=N)cc1Cl	-2.1	2.7	-0.8	9.2*	-0.6	-0.8
Nc1nc(=O)n(C2OC(CO)C(O)C2O)cc1F (stereo not drawn)	-2.3	-5.6	-1.7	-1.8	-3.9	.
O=C(Cc1c(F)cccc1Cl)Nc1nc2ccccc2s1	0.5	5.6	-1.6	1.7	0.3	1.0
COC(=O)c1sccc1NC(=O)CSc1ccccc1N	0.0	-1.0	-0.8	-1.7	0.1	4.8*
Cc1cc(C(=O)COC(=O)c2ccc(O)cc2)c(C)n1-c1ccccc1F	0.5	-0.4	-1.7	-3.5	0.4	0.6
Cc1ccccc1NS(=O)(=O)c1ccc(NC(=O)N2CCCCC2)cc1	-1.5	-4.6	-1.6	-1.4	-3.0	0.8
C[C@@H]1CCCCO[C@@H](CN(C)C(=O)c2ccncc2)[C@@H](C)CN([C@H](C)CO)C(=O)c2cc(NC(=O)Cc3ccccc3)ccc2O1	0.3	11.3*	-1.4	-2.3	-0.9	0.8
O=C(CCCN1C(=O)/C(=C/c2ccccc2)SC1=S)NCCCn1ccnc1	-4.6	-5.0	-1.6	-5.8	-0.4	-0.1
Cc1nc(NC(=S)NC(=O)c2cccs2)ccc1Br	5.3	4.6	1.3*	3.8	0.4	0.6
SMILES	hcDAF12 agonist	hgDAF12 agonist	ssDAF12 agonist	SMARCA2 activ	DAX1 inh-1	DAX1 inh-2
O=C(/C=C/c1ccco1)NC(=S)Nc1ccccn1	0.2	8.2	-0.3	5.6	1.9	5.9*
NC(=O)NC(=O)COC(=O)CCCCCNS(=O)(=O)c1ccc2c(c1)OCCO2	-1.4	-3.9	-0.9	3.3	0.3	-0.1
CCCCNC(=O)CSc1nc2ccsc2c(=O)n1CCCC(=O)NCCc1ccc(S(N)(=O)=O)cc1	0.0	2.8	-1.8	1.8	0.8	6.1*
C#CCN(C[C@@H]1[C@@H](OC(=O)NC2CCCC2)[C@@H](OC(=O)NC2CCCC2)CN(C(=O)OC(C)C)N1C(=O)OC(C)C)S(=O)(=O)c1ccc(C)cc1	-0.9	-3.0	-1.1	-5.9	-0.1	-1.0
C#CCN1[C@@H]2CCN(C2)c2cc(Br)ccc2S1(=O)=O	-1.0	2.4	-0.6	-5.9	-0.5	0.9
CC1(C)CNC(=S)N1Cc1ccccc1	-1.9	-3.2	-1.1	-1.6	-0.2	4.3*
Cc1cc(NCCN2CCOCC2)n2ncc(-c3ccccc3)c2n1	3.5	6.2	0.1	7.0	1.8	3.2
COc1ccc(O)c(-c2cc(-c3cccs3)[nH]n2)c1	5.8*	10.0	1.1*	7.5	0.1	1.8
C=C(C)CNC(=O)c1ccc2nc(Cc3ccc(OC)cc3)oc2c1	3.3	12.9*	-0.6	3.8	1.0	6.3*
CN(C)/N=C/c1c(O)ccc2ccccc12	0.1	-1.9	-1.0	-0.6	-0.2	0.2
COc1ccccc1OCC(=O)NCCC1=CCCCC1	-2.6	-1.6	-1.6	-1.6	0.4	-0.7
Cc1cc(C)c(C)c(OCCCCN2CCCCC2)c1	-1.2	0.5	-1.1	7.9*	0.5	2.0
COc1cc(F)ccc1-c1cc(C(=O)Nc2ccc(NC(C)=O)cc2)[nH]n1	-0.1	7.2	-1.8	0.0	-0.3	.
CCOc1ccccc1CNC(=O)c1ccccc1NC(=O)C1=CSCCO1	-2.2	0.2	-0.7	-1.4	0.1	0.0
CC(OC(=O)c1cc2c(s1)CCCCC2)C(=O)NC(N)=O (stereo not drawn)	-1.8	1.6	-1.8	2.3	-0.6	0.2
CCN(CC)C(=O)Cn1cc(S(=O)(=O)CC(=O)Nc2ccc3c(c2)OCCO3)c2ccccc21	-0.1	1.5	2.0*	0.7	-0.2	1.4
CCOc1ccc(S(=O)(=O)N2CC(=O)Nc3ccccc32)cc1C#N	-0.7	1.6	-0.7	-2.1	-0.1	4.3*
CCN(Cc1cnn(C)c1)C(=O)c1ccc2nc(Cc3ccccc3F)oc2c1	-0.5	-2.0	-1.2	-4.0	0.1	1.8
Cc1ccc(Cl)cc1N1CCN(C(=O)C2CCC(=O)N(C3CCCCCC3)C2)CC1 (stereo not drawn)	1.0	-1.7	-0.8	-0.5	-2.1	1.2
COc1ccc(Nc2nc(-c3ccc(OC)cc3)cs2)cc1	1.4	11.6*	-1.3	0.4	1.4	1.7
C=CCN1C(=O)[C@@H](CC(=O)N2CCOCC2)[C@]2(C(=O)OCC)CCCCC/C=C/12	-0.9	1.6	-1.0	0.4	0.6	.
O=C(NCc1ccccc1)c1cnc(Cc2c[nH]c3ccccc23)c(I)c1	0.7	0.0	0.1	0.3	0.7	.
C(=C\c1ccccn1)/c1ccccn1	0.4	3.6	-0.5	0.3	0.8	0.9
